Compound activity as filed in PubChem BioAssay.
G9a block: G9a (human) methyltransferase inhibition; G9a H3K9 monomethylation, AlphaScreen, 2 h; Q96KQ7; Potency, µM (doses to about 102 µM), hits mostly inhibitors; 350,000 compounds, 8.8% hits; further: nearly all actives have a fitted effect of over 75% in size
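AlphaScreen read-out: biotin-H3K9 peptide (500 nM) methylation by 20 nM enzyme with 20 uM SAM, 2 h at room temperature after 15 min compound preincubation; anti-monomethyl H3K9 antibody plus donor/acceptor beads, 10 min dark.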
Sfp PPTase inh: Sfp phosphopantetheinyl transferase inhibition | Q9F4F7 | Biochemical Sfp PPTase activity, qHTS | Potency, µM, hits mostly inhibitors | 310,000 compounds, 3.5% hits;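 further: the enzyme is Sfp with the accession as filed and its product quenches rhodamine fluorescence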
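Step 1, compound plus 15 nM Sfp-PPTase, 15 min, room temperature. Step 2, add rhodamine-CoA (5 uM) and BHQ-2-YbbR (12.5 uM). Step 3, read 525/598 nm fluorescence at 0 and 30 min.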
HP1b chromo inh: HP1-beta chromodomain-methylated histone interaction inhibition; AlphaScreen HP1-beta / biotin-H3K9me3 peptide binding; Potency, µM (series often up to 114 µM), most hits filed as inhibitors; 390,000 compounds, 0.56% hits; AID 540317; further: nearly all actives have a fitted effect of over 70% in size
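AlphaScreen: HP1-beta (50 nM) preformed 30 min with biotin-H3(1-18)K9me3 peptide (50 nM) in PBS pH 7.4, 0.01% Tween-20. Compound added for 30 min at RT, then streptavidin donor/nickel chelate acceptor beads (10 ug/mL) for 30 min.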
L3MBTL1 block: blocks human L3MBTL1 | AID 485360 | 230,000 compounds, 0.66% hits | Potency, µM (titrated, usually from 57.1 µM), actives largely listed as inhibitors | AlphaScreen L3MBTL1–H3K9me1 peptide binding; further: nearly all actives have a fitted effect of over 60% in size
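L3MBTL1 50 nM + b-AHA-H3(1-15)K9me1 75 nM, 30 min RT; compound added, 30 min RT; streptavidin donor/Ni-chelate acceptor beads 10 ug/mL each final, 30 min RT dark; AlphaScreen read.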
BAZ2B block: inhibitors of human BAZ2B bromodomain | 360,000 compounds, 4.4% hits | AlphaScreen BAZ2B-H3K14Ac peptide displacement | Potency, µM (series often up to 114 µM), usual class: inhibitors | Q9UIF8; further: nearly all actives have a fitted effect of over 60% in size
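In this displacement format the biotinylated H3(5-23) peptide acetylated at Lys14 serves as ligand at 50 nM, with BAZ2B at 50 nM in PBS pH 7.4 containing 0.01% Tween-20. Donor and acceptor beads are 10 ug/mL final.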
JMJD2A Tudor: blocks the human JMJD2A Tudor domain. O75164. AlphaScreen JMJD2A-Tudor / H3K4me3 peptide binding. Potency, µM (titrated, usually from 114 µM), hits mostly inhibitors. 390,000 compounds, 4.4% hits; further: nearly all actives have a fitted effect of over 50% in size
Each line names hits and unclear results; the compound was inactive in the other large screens. Most compounds without a hit are left out; they make up all but 12% or so of the library. The call rests on the fitted dose curve; in most records, active means well fitted curve in the direction sought with a large enough effect; inconclusive means small, poorly fitted or top-dose-only effect, or another doubt; inactive means no such curve, though single readings can be large; an effect the other way counts as inactive or inconclusive.

CCOc1cc(C2C(C(=O)OC)=C(C)NC3=C2C(=O)c2ccccc23)cc(Br)c1OCC (stereo not drawn)	G9a block 10µM, BAZ2B block 10µM, JMJD2A Tudor 13µM (no result: Sfp PPTase inh, L3MBTL1 block)
COC(=O)C1=C(C)N(Cc2ccccc2)C(=O)N[C@H]1c1cccc(F)c1	none (no result: G9a block, L3MBTL1 block, BAZ2B block)
CC(C)CCn1c(=O)c2cccnc2n(CC(=O)Nc2ccccc2)c1=O	none (no result: Sfp PPTase inh, L3MBTL1 block)
CCCSc1ncc(Cl)c(C(=O)Nc2scc(-c3ccc(C)cc3)c2C(=O)OCC)n1	none (no result: Sfp PPTase inh, L3MBTL1 block)
COc1ccc(-c2cc(=O)[nH]c(=S)[nH]2)cc1	G9a block 50µM, Sfp PPTase inh inconclusive
Clc1ccc(Sc2cc(Cl)c(Cl)cc2Cl)cc1	none (no result: G9a block, HP1b chromo inh, L3MBTL1 block, BAZ2B block, JMJD2A Tudor)
CCOC(=O)c1c(NC(=O)/C=C/C(=O)O)sc(C)c1-c1ccc(F)cc1	Sfp PPTase inh 50.1µM
COc1ccc2c(c1)c(C(O)CN1CCC(Cc3ccccc3)CC1)c(C)n2C (stereo not drawn)	G9a block inconclusive, HP1b chromo inh inconclusive, L3MBTL1 block inconclusive, BAZ2B block 35.5µM, JMJD2A Tudor 28.2µM
COc1ccc(NC(=O)COc2ccc3c(C)cc(=O)oc3c2)cc1S(=O)(=O)N1CCCCC1	G9a block 11.2µM (no result: Sfp PPTase inh)
Cc1ccc2c(c1)c(N=NC(N)=O)c(O)n2C	none
CCCn1c(SCC(=O)N(CC)c2c(N)n(Cc3ccccc3)c(=O)[nH]c2=O)nnc1-c1ccncc1	none (no result: G9a block, Sfp PPTase inh, L3MBTL1 block, BAZ2B block)
CCN(CC)c1ccc(C(=O)OCC(=O)N2CCN(c3ccccc3)CC2)cc1	JMJD2A Tudor 4.47µM
COc1cccc2c1cc1c(=O)n(CC(=O)N3CCN(c4ccc(Cl)cc4)CC3)nc(C)n12	none (no result: Sfp PPTase inh, L3MBTL1 block)
Cc1cccc([N+](=O)[O-])c1NC(=O)COC(=O)C1CC2CCCC(C1)C2=O (stereo not drawn)	none (no result: Sfp PPTase inh)
CNc1ccccc(-c2ccc3ccccc3n2)c1=O	G9a block 89.1µM, Sfp PPTase inh 56.2µM
Cn1c(=O)[nH]c2nnc(-c3ccc(Cl)c(Cl)c3)nc2c1=O	G9a block inconclusive, Sfp PPTase inh inconclusive, BAZ2B block 89.1µM, JMJD2A Tudor inconclusive (no result: L3MBTL1 block)
Cc1nnc(NC2=NCCC2)o1	Sfp PPTase inh inconclusive, BAZ2B block 79µM
COc1ccccc1NC(=O)CCN1CC(C)OC(C)C1 (stereo not drawn)	none
Cc1ccc(S(=O)(=O)NNC(=O)c2sc(NS(=O)(=O)c3ccccc3)nc2C)cc1	none (no result: L3MBTL1 block)
CSc1nc(Cl)c(Cc2ccc(OC(C)C)cc2)c(N(C)C)n1	none
CCn1c(SCC(=O)c2ccc(C)cc2)nnc1-c1ccoc1C	G9a block 50µM, Sfp PPTase inh 79µM
NC(=O)CSc1nnc2ccc(-c3ccc(F)cc3)nn12	none
Nc1ccc(OCc2ccccc2)cc1	G9a block 11µM, L3MBTL1 block inconclusive, BAZ2B block inconclusive, JMJD2A Tudor inconclusive
COc1ccc(-n2c(=O)c3ccccc3n(CC(=O)Nc3cc(C)on3)c2=O)cc1OC	Sfp PPTase inh 45µM, L3MBTL1 block inconclusive, BAZ2B block inconclusive
Cc1ccc(NC(=O)CN(C)C(=O)CSc2nnc(C)s2)cc1	none (no result: G9a block, Sfp PPTase inh, BAZ2B block)
O=C1C(=O)C(c2ccc(O)cc2O)Oc2cc(O)cc(O)c21 (stereo not drawn)	HP1b chromo inh inconclusive, JMJD2A Tudor 14.1µM (no result: G9a block, Sfp PPTase inh, L3MBTL1 block, BAZ2B block)
CC1CC(NC(=O)/C=C/C(=O)O)CC(C)(C)C1 (stereo not drawn)	none (no result: G9a block)
CC(C)(C)OC(=O)NC(NC(=O)OCC1c2ccccc2-c2ccccc21)C(=O)O (stereo not drawn)	none (no result: G9a block, HP1b chromo inh, L3MBTL1 block, BAZ2B block, JMJD2A Tudor)
CCOC(=O)CN1C(=O)C(O)=C(C(C)=O)C1c1ccc(F)cc1 (stereo not drawn)	G9a block 35µM, BAZ2B block 71µM
CCn1cc(C(=O)O)c(=O)c2cc(F)c(N3CCN(C(=S)NC(=O)c4cccc(F)c4)CC3)cc21	none (no result: G9a block, L3MBTL1 block)
Cc1ccc(S(=O)(=O)NN2Cc3ccccc3C2=N)cc1	G9a block 16µM, Sfp PPTase inh inconclusive (no result: BAZ2B block)
O=C(C1=NN[C@@H]2C(=O)N(c3cccc(F)c3)C(=O)[C@H]12)c1cnccn1	G9a block 20µM, Sfp PPTase inh inconclusive, BAZ2B block 45µM, JMJD2A Tudor 18µM
CCC(C)[C@H](NC(=O)N1CC(=O)Nc2ccccc21)C(=O)N[C@@H](C(=O)O)c1ccccc1 (stereo partly drawn)	G9a block 79µM (no result: L3MBTL1 block)
